This passage reports outcome, Potency and activity, negative = inhibition results from PubChem BioAssay (NCATS).

Unmarked numbers belong to inactive results. Records with an inconclusive call do not appear. Active and inactive are the calls of the source. Unless noted, the call rests on the fitted dose curve; in most records, active means well fitted curve in the direction sought with a large enough effect; inconclusive means small, poorly fitted or top-dose-only effect, or another doubt; inactive means no such curve, though single readings can be large; an effect the other way counts as inactive or inconclusive.

For experiment [1], the target named is Alpha-galactosidase (Coffea arabica) (UniProt Q42656). Kind of experiment: Counterscreen for Glucocerebrosidase Inhibitors: qHTS Assay for Coffee Bean alpha-Galactosidase at pH 4.5 (AID 957).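 Further: plate controls were enzyme alone for no effect and no enzyme for full effect.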 In outline:
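Green coffee bean enzyme (2 nM final) was incubated with compounds (0.7 nM to 77 uM) and 4-methylumbelliferyl alpha-D-galactopyranoside (80 uM final) in 50 mM citric acid, 0.005% Tween-20, pH 4.5, 20 min at room temperature; AC50 from Hill fits.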
Background: Counterscreens check selectivity or assay interference.

Experiment [2] shares this target. Kind of experiment: Counterscreen for Glucocerebrosidase Inhibitors: qHTS Assay for Coffee Bean alpha-Galactosidase at pH 5.9 (AID 998).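 Further: plate controls were uninhibited enzyme for no effect and no-enzyme basal signal for full effect.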 In outline:
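Green coffee bean enzyme (2 nM) with 4-methylumbelliferyl alpha-D-galactopyranoside (80 uM) in 50 mM citric acid, 0.005% Tween-20, pH 5.9, 20 min at room temperature; compounds 0.7 nM–77 uM. Stopped at pH 10, fluorescence Ex365/Em440; Hill-fit AC50.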

A short description of experiment [3]: Validation screen for inhibitors of Lassa infection (AID 463096; calls by dose curve; further: potency means the concentration at half of the fitted maximal effect).
A short description of experiment [4]: qHTS profiling for inhibitors of Plasmodium falciparum proliferation (AID 504749).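 Further: 0% = DMSO vehicle and full inhibition = artemisinin control; nearly all actives have a fitted effect of over 60% in size.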 To be noted: P. falciparum in erythrocytes, SYBR Green DNA, 72 h, at 28.7 µM (top of the series). Put shortly:
(§1)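 Readout was DNA-dye fluorescence from lysed cultures, ex 485/em 535 nm. Parasitized red cells had grown 72 h with compound; data scaled between 0.29 uM artemisinin and DMSO wells and corrected using vehicle-only plates.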
On the technique in general: Quantitative high-throughput screening tests each substance at several concentrations.

The subject of a further experiment is 3D7. The experiment is described as above. To be noted: P. falciparum in erythrocytes, SYBR Green DNA, 72 h; series mostly up to 28.7 µM. In outline:
as §1

Another experiment deals with AA1029. The description is as above. To be noted: P. falciparum in erythrocytes, SYBR Green DNA, 72 h; series mostly up to 28.7 µM. Put shortly: as §1
In the next experiment the test system is AS120. The description is as above. To be noted: P. falciparum in erythrocytes, SYBR Green DNA, 72 h; series mostly up to 28.7 µM. In outline: as §1
The next experiment relates to ATS189. The description is as above. To be noted: P. falciparum in erythrocytes, SYBR Green DNA, 72 h; series mostly up to 28.7 µM. Put shortly: as §1
In a further experiment the test system is C2A. The description is as above. The following applies: P. falciparum in erythrocytes, SYBR Green DNA, 72 h; series mostly up to 28.7 µM. Put shortly: as §1
The next experiment has as its system CP191. The description is as above. The following applies: P. falciparum in erythrocytes, SYBR Green DNA, 72 h; series mostly up to 28.7 µM. Put shortly:
as §1

A further experiment concerns CP215. The description is as above. The following applies: P. falciparum in erythrocytes, SYBR Green DNA, 72 h; series mostly up to 28.7 µM. In outline: as §1
For a further experiment, the system named is CP217. The description is as above. The following applies: P. falciparum in erythrocytes, SYBR Green DNA, 72 h; series mostly up to 28.7 µM. In outline: as §1
The next experiment concerns CP238. Described as above. To be noted: P. falciparum in erythrocytes, SYBR Green DNA, 72 h; series mostly up to 28.7 µM. In outline:
as §1

The test system of another experiment is CP247. The experiment is described as above. The following applies: P. falciparum in erythrocytes, SYBR Green DNA, 72 h; series mostly up to 28.7 µM. In outline: as §1
The test system of another experiment is CP252. The description is as above. The following applies: P. falciparum in erythrocytes, SYBR Green DNA, 72 h; series mostly up to 28.7 µM. Put shortly:
as §1

The next experiment has as its system CP256. The description is as above. To be noted: P. falciparum in erythrocytes, SYBR Green DNA, 72 h; series mostly up to 28.7 µM. In outline: as §1
Another experiment has as its system CP286. Described as above. The following applies: P. falciparum in erythrocytes, SYBR Green DNA, 72 h; series mostly up to 28.7 µM. Put shortly:
as §1

Another experiment deals with CP291. The experiment is described as above. To be noted: P. falciparum in erythrocytes, SYBR Green DNA, 72 h; series mostly up to 28.7 µM. In outline:
as §1

Another experiment has as its system CP325. The description is as above. The following applies: P. falciparum in erythrocytes, SYBR Green DNA, 72 h; series mostly up to 28.7 µM. Put shortly: as §1
The test system of the next experiment is HB3. The experiment is described as above. The following applies: P. falciparum in erythrocytes, SYBR Green DNA, 72 h; series mostly up to 28.7 µM. Put shortly:
as §1

Sequence of Alpha-galactosidase (Coffea arabica) (Q42656 whole entry, looked up): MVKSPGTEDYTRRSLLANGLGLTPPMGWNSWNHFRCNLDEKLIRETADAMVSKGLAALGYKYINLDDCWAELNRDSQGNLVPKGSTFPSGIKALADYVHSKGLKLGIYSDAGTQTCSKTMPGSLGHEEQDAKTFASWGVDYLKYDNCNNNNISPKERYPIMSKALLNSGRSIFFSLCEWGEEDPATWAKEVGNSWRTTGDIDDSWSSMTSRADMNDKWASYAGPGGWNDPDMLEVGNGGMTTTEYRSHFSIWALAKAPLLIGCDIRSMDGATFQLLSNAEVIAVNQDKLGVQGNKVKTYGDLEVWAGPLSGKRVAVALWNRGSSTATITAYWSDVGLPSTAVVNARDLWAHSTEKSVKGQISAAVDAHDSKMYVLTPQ

With `O=C(O)c1cc(=O)c2ccc(Cl)cc2[nH]1`, the outcome in experiment [1] and in experiment [2] was inactive. The Potency entry in experiment [3] is “inactive”.
In the case of `Cc1cccc(C)c1NC(=O)C[N+](C)(C)C`, the outcome in experiment [1] and in [2] was inactive. The Potency result in experiment [3] was “inactive”.
Turning to `COc1ccc2c(c1)c(CC(=O)O)c(C)n2Cc1ccc(F)cc1`, the compound was classed as inactive in experiment [2]. Moreover, in experiment [3], the Potency result is “inactive”.
With `N=C(N)SCCc1cccc(CCSC(=N)N)c1`, the compound was classed as inactive in experiment [2]. The Potency entry in [3] is “inactive”.
Take `COc1[nH]c2ccc(F)cc2c1C(=O)OCC1CCN(CCNS(C)(=O)=O)CC1`: the call in [1] and in experiment [2] was inactive. Further, in experiment [3], the Potency result is “inactive”.
Consider `COc1ccc2c(c1)c(CC(=O)N1CCOCC1)c(C)n2C(=O)c1ccc(Cl)cc1`, for which the compound was classed as inactive in experiment [1] and in [2]. Besides, the Potency entry in experiment [3] is “inactive”.
As to `O=C(Cc1ccc(Cl)c(Cl)c1)OCCN1CCCC1`, the call in [1] and in [2] was inactive. Moreover, the Potency result in [3] is “inactive”.
As for `CCCNC[C@H](O)COc1ccccc1C(=O)CCc1ccccc1`, the compound was called inactive in experiment [1] and in experiment [2]. The Potency entry in [3] is “inactive”.
As for `COC(=O)c1c(-c2cc(OC)c(OC)c(OC)c2)c2ccc(OCc3ccccn3)cc2c(=O)n1-c1ccc(N)cc1`, the result in experiment [1] and in experiment [2] was inactive. For the same compound, the Potency result in [3] is “inactive”.
Regarding `CCSC(N)=Nc1ccc(C(F)(F)F)cc1`, the compound was called inactive in experiment [1] and in experiment [2]. The Potency result in experiment [3] is “inactive”.
Turning to `O=S(=O)(O)C1CCNCC1`, the compound was called inactive in experiment [1] and in experiment [2]. In addition, the Potency entry in experiment [3] was “inactive”.
For the compound `CCCn1c(=O)c2[nH]c(-c3ccc(OCC(=O)Nc4ccc(C#N)cc4)cc3)nc2n(CCC)c1=O`, the compound was classed as inactive in experiment [1] and in experiment [2]. In addition, the Potency result in experiment [3] is “inactive”.
On to `NCCC(=O)NCCc1cnc[nH]1`, for which the result in experiment [1] and in experiment [2] was inactive. In addition, the Potency result in [3] was “inactive”.
Regarding `CC(=O)NCCc1ccc(O)c(O)c1`, the compound was classed as inactive in experiment [1] and in experiment [2]. In experiment [3], the Potency result is “inactive”.
Regarding `N#Cc1c(-c2ccccc2)no[n+]1[O-]`, the outcome in [1] and in [2] was inactive. For the same compound, the Potency in experiment [3] is 10 µM (active).
Regarding `CN(C)CCCCSC(=N)N`, the compound was classed as inactive in experiment [1] and in experiment [2]. For the same compound, in experiment [3], the Potency entry is “inactive”.
`Cc1cc(C)c(NC(=O)C[C@H](CC(=O)O)c2cccc3ccccc23)c(C(=O)N2CCC3(CCCC3)CC2)c1`: the result in experiment [1] and in experiment [2] was inactive. Further, the Potency result in experiment [3] is “inactive”.
In the case of `OC[C@@H](O)[C@H]1O[C@@H]2OC(C(Cl)(Cl)Cl)O[C@H]2[C@H]1O` (stereo not given in full), the values for the activity, negative = inhibition in experiment [4] (parasite line A) and in [4] (parasite line B) were 8.29% and 19.1%, respectively. Besides, the Potency entry in the experiment on 3D7, with AA1029, in the experiment with AS120, in the experiment with ATS189, in the experiment with C2A and in the experiment on CP191 was “inactive” throughout. Besides, the Potency entry in the experiment with CP215, in the experiment with CP217, with CP238, in the experiment with CP247, in the experiment with CP252 and in the experiment on CP256 was “inactive” throughout. In addition, the Potency result with CP286, in the experiment with CP291, in the experiment with CP325 and with HB3 was “inactive” in each case.
For `C[C@@H](N)[C@@H](O)c1ccc(O)c(O)c1`, the activity, negative = inhibition in experiment [4] (parasite line A) is -5.35%; in experiment [4] (parasite line B), 7.25%. The Potency result in the experiment on 3D7, in the experiment with AA1029, with AS120, in the experiment on ATS189, with C2A and in the experiment with CP191 was “inactive” throughout. Moreover, the Potency entry in the experiment with CP215, in the experiment with CP217, in the experiment with CP238, in the experiment with CP247, in the experiment with CP252 and in the experiment on CP256 was “inactive” each time. For the same compound, the Potency result in the experiment with CP286, in the experiment with CP291, in the experiment on CP325 and with HB3 was “inactive” throughout.
